The source of these data is ChEMBL document CHEMBL2218924, “A broad activity screen in support of a chemogenomic map for kinase signalling research and drug discovery” (Biochem J, 2013).

Test [1] has as its target Vascular endothelial growth factor receptor 3 (Homo sapiens) (UniProt P35916). Particulars: at 10 µM.
Test [2] concerns the target Macrophage colony-stimulating factor 1 receptor (Homo sapiens) (UniProt P07333). Particulars: at 1 µM.
The target is the same in test [3]. Particulars: at 10 µM.
In test [4] the target is Tyrosine-protein kinase Fyn (Homo sapiens) (UniProt P06241). Particulars: at 1 µM.
The target is the same in test [5]. Particulars: at 10 µM.
Test [6] concerns the target T1, Mitogen-activated protein kinase kinase kinase kinase 2 (Homo sapiens) (UniProt Q12851).
T1 sequence (whole entry): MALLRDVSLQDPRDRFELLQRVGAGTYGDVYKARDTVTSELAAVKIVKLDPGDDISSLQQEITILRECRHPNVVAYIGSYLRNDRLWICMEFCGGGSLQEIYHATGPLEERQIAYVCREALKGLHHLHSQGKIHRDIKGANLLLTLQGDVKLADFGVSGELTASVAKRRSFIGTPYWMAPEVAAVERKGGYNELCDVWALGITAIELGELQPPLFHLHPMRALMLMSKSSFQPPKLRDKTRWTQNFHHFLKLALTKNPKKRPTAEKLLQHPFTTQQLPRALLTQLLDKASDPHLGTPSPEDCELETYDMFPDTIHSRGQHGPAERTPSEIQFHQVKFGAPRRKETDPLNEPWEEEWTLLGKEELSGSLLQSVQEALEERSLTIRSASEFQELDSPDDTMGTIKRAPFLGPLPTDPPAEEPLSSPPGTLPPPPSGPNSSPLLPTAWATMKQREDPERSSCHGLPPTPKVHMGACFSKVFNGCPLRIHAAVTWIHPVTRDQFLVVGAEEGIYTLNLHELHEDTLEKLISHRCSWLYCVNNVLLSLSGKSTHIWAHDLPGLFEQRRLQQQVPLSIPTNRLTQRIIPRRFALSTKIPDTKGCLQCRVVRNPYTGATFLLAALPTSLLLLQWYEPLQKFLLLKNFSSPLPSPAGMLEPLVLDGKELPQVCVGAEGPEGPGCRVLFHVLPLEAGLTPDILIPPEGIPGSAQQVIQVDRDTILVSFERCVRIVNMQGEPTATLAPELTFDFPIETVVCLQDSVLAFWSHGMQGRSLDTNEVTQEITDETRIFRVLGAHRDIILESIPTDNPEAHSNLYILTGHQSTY
Particulars: at 1 µM.

For test [7], the target named is T1, Mitogen-activated protein kinase kinase kinase kinase 2 (Homo sapiens). Particulars: at 10 µM.
In test [8] the target is G protein-coupled receptor kinase 5 (Homo sapiens) (UniProt P34947). The conditions noted are these: at 1 µM.
The target is the same in test [9]. Particulars: at 10 µM.
Test [10] has as its target G protein-coupled receptor kinase 6 (Homo sapiens) (UniProt P43250). The conditions noted are these: at 10 µM.
In test [11] the target is T2, Rhodopsin kinase GRK7 (Homo sapiens) (UniProt Q8WTQ7).
T2 sequence (whole entry): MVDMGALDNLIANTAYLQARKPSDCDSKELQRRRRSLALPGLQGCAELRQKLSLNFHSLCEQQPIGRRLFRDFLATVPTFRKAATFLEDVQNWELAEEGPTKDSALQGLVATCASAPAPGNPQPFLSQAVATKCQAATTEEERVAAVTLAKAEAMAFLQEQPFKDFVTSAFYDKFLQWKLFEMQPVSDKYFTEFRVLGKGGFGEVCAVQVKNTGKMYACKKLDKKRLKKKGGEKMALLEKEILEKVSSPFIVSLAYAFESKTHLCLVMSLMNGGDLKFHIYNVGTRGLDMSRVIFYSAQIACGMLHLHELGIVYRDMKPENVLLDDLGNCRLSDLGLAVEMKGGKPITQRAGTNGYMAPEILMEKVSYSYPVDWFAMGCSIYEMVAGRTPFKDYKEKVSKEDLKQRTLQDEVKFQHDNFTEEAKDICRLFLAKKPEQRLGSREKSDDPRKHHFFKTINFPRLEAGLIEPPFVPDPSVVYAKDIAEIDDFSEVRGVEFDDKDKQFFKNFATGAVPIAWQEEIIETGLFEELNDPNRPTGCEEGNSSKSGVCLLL
Particulars: at 1 µM.

In test [12] the target is T2, Rhodopsin kinase GRK7 (Homo sapiens). Particulars: at 10 µM.
In test [13] the target is Glycogen synthase kinase-3 alpha (Homo sapiens) (UniProt P49840). The conditions noted are these: at 1 µM.
Test [14] shares this target. The conditions noted are these: at 10 µM.
Test [15] addresses Glycogen synthase kinase-3 beta (Homo sapiens) (UniProt P49841). The conditions noted are these: at 1 µM.
For test [16] the target is unchanged. Particulars: at 10 µM.
Test [17] deals with Homeodomain-interacting protein kinase 1 (Homo sapiens) (UniProt Q86Z02). Particulars: at 1 µM.
Test [18] has the same target. The conditions noted are these: at 10 µM.
Test [19] concerns the target Homeodomain-interacting protein kinase 2 (Homo sapiens) (UniProt Q9H2X6). The conditions noted are these: at 1 µM.
For test [20], the target named is G protein-coupled receptor kinase 6 (Homo sapiens) (UniProt P43250). The conditions noted are these: at 1 µM.
Chain of G protein-coupled receptor kinase 6 (Homo sapiens) (P43250 whole entry, looked up): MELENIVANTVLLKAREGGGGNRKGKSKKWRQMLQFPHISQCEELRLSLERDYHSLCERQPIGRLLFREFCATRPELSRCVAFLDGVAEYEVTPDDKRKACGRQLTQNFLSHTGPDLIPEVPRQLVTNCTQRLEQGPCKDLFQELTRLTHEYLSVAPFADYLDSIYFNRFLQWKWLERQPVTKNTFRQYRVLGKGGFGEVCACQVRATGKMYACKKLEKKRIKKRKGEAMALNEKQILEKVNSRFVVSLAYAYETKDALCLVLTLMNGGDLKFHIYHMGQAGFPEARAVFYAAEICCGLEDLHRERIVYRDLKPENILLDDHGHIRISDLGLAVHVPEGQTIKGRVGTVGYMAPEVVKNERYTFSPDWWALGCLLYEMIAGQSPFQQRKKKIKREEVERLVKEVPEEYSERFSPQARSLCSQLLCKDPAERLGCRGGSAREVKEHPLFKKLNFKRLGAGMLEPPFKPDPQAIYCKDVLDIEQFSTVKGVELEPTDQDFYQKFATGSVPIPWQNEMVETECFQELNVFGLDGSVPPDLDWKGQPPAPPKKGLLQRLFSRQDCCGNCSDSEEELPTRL

Chain of Tyrosine-protein kinase Fyn (Homo sapiens) (P06241 2-537 limits assumed): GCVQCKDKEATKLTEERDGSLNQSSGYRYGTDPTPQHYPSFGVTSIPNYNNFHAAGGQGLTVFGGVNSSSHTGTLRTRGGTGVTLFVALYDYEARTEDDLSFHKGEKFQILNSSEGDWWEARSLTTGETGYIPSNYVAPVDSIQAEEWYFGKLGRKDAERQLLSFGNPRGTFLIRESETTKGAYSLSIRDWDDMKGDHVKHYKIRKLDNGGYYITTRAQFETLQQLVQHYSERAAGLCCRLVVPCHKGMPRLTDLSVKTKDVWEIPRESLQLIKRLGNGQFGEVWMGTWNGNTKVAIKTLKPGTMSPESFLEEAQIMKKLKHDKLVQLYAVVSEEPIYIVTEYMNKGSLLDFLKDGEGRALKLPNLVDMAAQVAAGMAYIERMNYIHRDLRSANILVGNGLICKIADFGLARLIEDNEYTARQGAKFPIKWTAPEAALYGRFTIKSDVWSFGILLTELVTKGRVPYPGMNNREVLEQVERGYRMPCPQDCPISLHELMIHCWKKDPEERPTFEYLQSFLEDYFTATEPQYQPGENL
Chain of Homeodomain-interacting protein kinase 1 (Homo sapiens) (Q86Z02 whole entry, looked up): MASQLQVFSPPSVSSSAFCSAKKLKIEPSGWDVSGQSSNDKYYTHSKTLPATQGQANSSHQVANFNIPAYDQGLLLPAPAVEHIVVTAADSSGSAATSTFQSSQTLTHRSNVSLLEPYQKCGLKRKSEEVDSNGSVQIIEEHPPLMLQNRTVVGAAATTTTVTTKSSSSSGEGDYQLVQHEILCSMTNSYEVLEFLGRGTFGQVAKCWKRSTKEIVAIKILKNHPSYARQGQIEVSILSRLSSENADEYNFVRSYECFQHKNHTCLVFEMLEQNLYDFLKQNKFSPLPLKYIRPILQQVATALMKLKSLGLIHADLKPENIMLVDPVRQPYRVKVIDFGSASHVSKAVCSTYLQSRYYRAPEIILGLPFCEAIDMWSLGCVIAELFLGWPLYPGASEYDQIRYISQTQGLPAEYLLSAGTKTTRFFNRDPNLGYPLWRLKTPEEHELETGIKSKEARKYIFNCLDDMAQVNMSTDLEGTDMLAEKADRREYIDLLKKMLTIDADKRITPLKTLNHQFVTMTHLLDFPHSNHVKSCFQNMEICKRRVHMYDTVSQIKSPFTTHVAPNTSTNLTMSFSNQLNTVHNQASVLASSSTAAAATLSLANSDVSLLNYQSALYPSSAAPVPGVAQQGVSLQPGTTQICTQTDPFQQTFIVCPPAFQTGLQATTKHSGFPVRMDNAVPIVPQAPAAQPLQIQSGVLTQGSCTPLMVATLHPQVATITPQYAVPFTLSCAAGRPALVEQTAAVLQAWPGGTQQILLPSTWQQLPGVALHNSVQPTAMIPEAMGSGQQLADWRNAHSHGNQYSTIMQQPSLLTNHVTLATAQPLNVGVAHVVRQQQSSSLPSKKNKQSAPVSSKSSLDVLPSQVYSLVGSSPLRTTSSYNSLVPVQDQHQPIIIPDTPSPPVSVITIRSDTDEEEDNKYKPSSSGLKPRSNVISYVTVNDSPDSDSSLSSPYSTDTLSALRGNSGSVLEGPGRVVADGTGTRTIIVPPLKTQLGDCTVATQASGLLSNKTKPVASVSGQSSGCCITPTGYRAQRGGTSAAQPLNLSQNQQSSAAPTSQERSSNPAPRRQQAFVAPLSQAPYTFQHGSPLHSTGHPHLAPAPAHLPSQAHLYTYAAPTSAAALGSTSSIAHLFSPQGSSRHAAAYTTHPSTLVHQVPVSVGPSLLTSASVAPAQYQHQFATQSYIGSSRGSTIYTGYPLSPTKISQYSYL
Chain of Homeodomain-interacting protein kinase 2 (Homo sapiens) (Q9H2X6 whole entry, looked up): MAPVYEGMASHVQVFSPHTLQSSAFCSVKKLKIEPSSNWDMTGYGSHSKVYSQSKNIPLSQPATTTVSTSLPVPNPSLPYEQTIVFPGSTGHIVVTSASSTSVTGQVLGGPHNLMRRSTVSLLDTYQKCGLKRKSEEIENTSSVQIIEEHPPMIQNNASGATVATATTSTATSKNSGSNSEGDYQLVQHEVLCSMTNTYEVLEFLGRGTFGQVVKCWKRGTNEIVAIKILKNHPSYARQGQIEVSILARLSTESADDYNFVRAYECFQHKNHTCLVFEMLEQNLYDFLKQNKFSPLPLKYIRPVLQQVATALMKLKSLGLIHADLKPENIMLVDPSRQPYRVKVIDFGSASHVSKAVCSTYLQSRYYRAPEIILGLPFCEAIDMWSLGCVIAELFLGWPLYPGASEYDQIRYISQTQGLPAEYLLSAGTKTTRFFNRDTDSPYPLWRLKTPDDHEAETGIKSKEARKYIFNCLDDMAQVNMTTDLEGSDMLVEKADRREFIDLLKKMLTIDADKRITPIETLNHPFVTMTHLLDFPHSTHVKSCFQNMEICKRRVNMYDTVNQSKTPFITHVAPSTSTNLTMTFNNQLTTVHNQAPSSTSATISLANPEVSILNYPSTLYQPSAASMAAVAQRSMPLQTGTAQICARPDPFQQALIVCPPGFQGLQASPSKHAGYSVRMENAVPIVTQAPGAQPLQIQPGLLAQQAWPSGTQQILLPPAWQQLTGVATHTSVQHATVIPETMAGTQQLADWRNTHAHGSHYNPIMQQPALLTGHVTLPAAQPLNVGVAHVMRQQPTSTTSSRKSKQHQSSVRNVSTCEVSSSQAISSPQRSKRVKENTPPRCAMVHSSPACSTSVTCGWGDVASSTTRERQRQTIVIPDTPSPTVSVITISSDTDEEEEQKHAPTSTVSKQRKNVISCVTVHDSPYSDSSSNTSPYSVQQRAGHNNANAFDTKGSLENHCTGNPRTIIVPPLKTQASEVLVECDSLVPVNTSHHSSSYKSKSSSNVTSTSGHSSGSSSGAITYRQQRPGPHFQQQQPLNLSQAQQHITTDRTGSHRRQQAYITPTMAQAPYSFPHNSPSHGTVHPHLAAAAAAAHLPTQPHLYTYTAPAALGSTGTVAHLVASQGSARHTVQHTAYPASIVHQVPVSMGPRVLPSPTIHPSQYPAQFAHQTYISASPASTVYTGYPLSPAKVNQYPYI
Chain of Macrophage colony-stimulating factor 1 receptor (Homo sapiens) (P07333 whole entry): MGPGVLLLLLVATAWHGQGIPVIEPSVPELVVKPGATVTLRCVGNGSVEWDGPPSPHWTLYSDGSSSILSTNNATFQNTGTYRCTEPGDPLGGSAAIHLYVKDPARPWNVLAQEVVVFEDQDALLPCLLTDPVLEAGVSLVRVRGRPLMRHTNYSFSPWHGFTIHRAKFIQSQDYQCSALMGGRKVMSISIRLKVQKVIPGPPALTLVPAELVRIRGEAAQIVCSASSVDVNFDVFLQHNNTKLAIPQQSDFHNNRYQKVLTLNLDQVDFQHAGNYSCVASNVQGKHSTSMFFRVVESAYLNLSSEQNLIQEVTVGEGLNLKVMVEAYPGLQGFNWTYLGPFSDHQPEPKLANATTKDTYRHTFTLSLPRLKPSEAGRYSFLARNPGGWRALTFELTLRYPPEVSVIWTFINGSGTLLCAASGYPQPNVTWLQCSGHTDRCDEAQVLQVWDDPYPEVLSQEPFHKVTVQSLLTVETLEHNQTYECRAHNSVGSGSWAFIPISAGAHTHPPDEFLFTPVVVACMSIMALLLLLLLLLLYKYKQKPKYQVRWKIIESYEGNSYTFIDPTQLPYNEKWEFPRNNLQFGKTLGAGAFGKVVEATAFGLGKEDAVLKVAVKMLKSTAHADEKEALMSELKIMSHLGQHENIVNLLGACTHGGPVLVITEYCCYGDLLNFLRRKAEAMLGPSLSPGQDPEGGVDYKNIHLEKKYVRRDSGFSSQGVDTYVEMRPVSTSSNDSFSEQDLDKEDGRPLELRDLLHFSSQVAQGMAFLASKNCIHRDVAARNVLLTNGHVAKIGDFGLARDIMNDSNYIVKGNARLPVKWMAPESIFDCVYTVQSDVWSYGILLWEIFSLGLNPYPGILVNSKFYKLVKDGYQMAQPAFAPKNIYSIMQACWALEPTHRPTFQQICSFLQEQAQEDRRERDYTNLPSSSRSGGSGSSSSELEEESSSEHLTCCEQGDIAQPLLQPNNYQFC
Chain of Glycogen synthase kinase-3 beta (Homo sapiens) (P49841 whole entry, looked up): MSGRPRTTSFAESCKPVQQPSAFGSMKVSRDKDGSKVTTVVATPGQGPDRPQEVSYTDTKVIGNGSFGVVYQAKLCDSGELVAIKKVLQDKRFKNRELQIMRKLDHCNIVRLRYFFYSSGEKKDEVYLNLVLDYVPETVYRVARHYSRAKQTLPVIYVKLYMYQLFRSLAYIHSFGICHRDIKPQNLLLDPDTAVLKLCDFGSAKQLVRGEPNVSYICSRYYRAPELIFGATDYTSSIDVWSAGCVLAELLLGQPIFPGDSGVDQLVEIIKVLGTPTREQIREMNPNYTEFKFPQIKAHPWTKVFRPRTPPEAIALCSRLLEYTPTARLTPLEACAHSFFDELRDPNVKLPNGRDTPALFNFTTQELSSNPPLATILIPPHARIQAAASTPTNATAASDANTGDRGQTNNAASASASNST

As for `O=C1Nc2ccc3ncsc3c2/C1=C/c1c[nH]cn1`, the residual activity in test [1] amounted to 0%; in test [2] it was 22%; in [3], 3%; in test [4], 46%; in [5], 12%; in test [6] it was 7%. The residual activity came out at 1% in [7]; 71% in [8]; 25% in test [9]; 60% in [10]; 63% in test [11]; 20% in [12]. For the same compound, the residual activity came out at 4% in test [13]; 1% in test [14]; 4% in [15]; 0% in [16]; 64% in test [17]; 26% in test [18]. The residual activity in test [19] is 32%.
Consider `CN[C@@H]1C[C@H]2O[C@@](C)([C@@H]1OC)n1c3ccccc3c3c4c(c5c6ccccc6n2c5c31)C(=O)NC4`, for which the residual activity in test [7] was determined as 0%; in [17] it was 87%.
In the case of `O=C1NC(=O)C(c2cn(CCCn3ccnc3)c3ccccc23)=C1Nc1ccccc1`, the residual activity in test [8] came to 78%.
As for `N/C(=N\[N+](=O)[O-])N/N=C\c1ccc(-c2cccc([N+](=O)[O-])c2)o1`, the residual activity in [1] came to 42%; in [2], 67%; in test [3] it was 65%; in test [4] it was 77%; in [5], 83%; in [7] it was 87%. Besides, the residual activity is 97% in test [20]; 94% in [10]; 100% in test [11]; 91% in test [12]; 99% in [13]; 78% in test [14]. Also, the residual activity in [16] came to 97%; in [17] it was 99%; in test [18] it was 100%; in [19] it was 82%.
On to `O=[N+]([O-])/C=C/c1ccc2c(c1)OCO2`, for which the residual activity in test [1] was found to be 95%; in test [2], 87%; in [3], 100%; in test [4], 105%; in test [5] it was 92%; in [6], 92%. The residual activity in test [7] came to 86%; in test [8] it was 106%; in test [9], 91%; in test [20] it was 105%; in [10], 89%; in test [11], 103%. In addition, the residual activity in [12] turned out to be 86%; in test [13], 125%; in test [14], 113%; in test [16], 74%; in test [17] it was 96%; in test [18] it was 112%. Further, in test [19], the residual activity stood at 93%.
In the case of `Cn1c2ccccc2c2c3c(c4c5ccccc5n(CCC#N)c4c21)CNC3=O`, in [8], the residual activity was found to be 69%.
On the same count and under the same terms, then `O=C1NC(=O)C(c2cn(CCCO)c3ncccc23)=C1c1cnccn1`, with 100%.
As for `O=C1c2ccccc2-c2nc3nnnn3nc21`, the residual activity in [1] stood at 70%; in test [8] it was 107%; in [9] it was 77%; in test [13], 101%; in [14] it was 120%; in test [15] it was 115%. Also, the residual activity in test [16] was determined as 101%.
Regarding `O=C1Nc2ccc(Br)cc2/C1=C\c1cc2c([nH]1)CCCC2`, the residual activity in test [8] was determined as 104%; in test [20], 102%.
Regarding `COc1cc2nccc(Oc3ccc(NC(=O)Nc4cc(C)on4)c(Cl)c3)c2cc1OC`, in [8], the residual activity was 105%.
In the case of `CCc1nc(-c2ccc(OC)cc2)[nH]c1-c1ccncc1`, the residual activity was found to be 77% in [1]; 78% in test [2]; 71% in test [3]; 75% in test [4]; 72% in [5]; 106% in test [13]. In addition, the residual activity turned out to be 114% in test [15] and 115% in test [16].
Consider `CC(C)(C)c1cc(C=C(C#N)C#N)cc(Br)c1O`, for which the residual activity in [1] worked out at 83%; in test [2] it was 97%; in [3], 76%; in test [5] it was 15%; in test [6] it was 113%; in [8], 120%. Further, the residual activity in [9] was 100%; in test [20], 106%; in test [10], 104%; in test [11] it was 113%; in test [12], 102%; in test [13] it was 117%. Moreover, the residual activity amounted to 74% in test [14]; 106% in test [15]; 96% in test [16]; 107% in test [17]; 104% in [18]; 101% in test [19].
